Holding throughout (experiment): NCI-60 one-dose screen, 48 h (100 = growth as untreated, 0 = no growth, -100 = all killed)
What all share (conditions): 10 µM unless noted

Assay [1] deals with SR leukemia.
Assay [2] has as its system OVCAR-8 ovarian.
The subject of assay [3] is OVCAR-5 ovarian.
For assay [4], the system named is OVCAR-4 ovarian.
Assay [5] has as its system SK-OV-3 ovarian.
Assay [6] deals with IGROV1 ovarian.
In assay [7] the test system is OVCAR-3 ovarian.
Assay [8] has as its system HS 578T breast.
In assay [9] the test system is NCI/ADR-RES ovarian.
In assay [10] the test system is T-47D breast.
Assay [11] concerns BT-549 breast.
In assay [12] the test system is SW-620 colon.
In assay [13] the test system is MCF7 breast.
The subject of assay [14] is HCT-116 colon.
Assay [15] relates to KM12 colon.
Assay [16] has as its system HCC-2998 colon.
The test system of assay [17] is MDA-MB-435 melanoma.
Assay [18] deals with RPMI-8226 leukemia.

SMILES strings stand for the structures. This is part of a sample that, as a whole, favours compounds with a hit. Of some 83,000 tested, about 20% had one in any assay.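 96-well plates, one dose, 48 hours. Percent growth reported; active if below 10.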 A number with no mark means an inactive call. Activity calls are given as the source filed them.

Regarding `COc1cc(C2=NN(C(C)=O)C(c3ccc(N4CCOCC4)cc3)C2)cc(OC)c1OC` (stereo not drawn), the growth is 108% in assay [1]; 101% in [2]; 103% in assay [3]; 107% in assay [4]; 97.4% in assay [5]; 98.5% in assay [6]. Moreover, the growth in assay [7] was 120%; in assay [8], 108%; in assay [9] it was 99.5%; in assay [10], 97.1%; in assay [11] it was 92.2%; in [12] it was 105%. For the same compound, the growth in assay [13] is 96.3%; in assay [14] it was 95.7%; in [15] it was 106%.
For the compound `O=C(Nc1cccc(-c2nc(-c3ccc(NC(=O)c4cccnc4)cc3Cl)no2)c1)Nc1ccc(NC(=O)C2CC2)c(C(F)(F)F)c1`, the growth in [1] was -14.4% (active); in assay [2], -16.8% (active); in [3], -65.6% (active); in assay [4] it was -74.1% (active); in assay [5], -48.3% (active); in assay [6] it was -55.4% (active). Also, the growth in assay [7] is -74.7% (active); in assay [8] it was -31% (active); in [9], 64.1%; in [10], -51.1% (active); in assay [11] it was -39.5% (active); in [12], -59.9% (active). Also, the growth was -66.8% (active) in assay [13], -52.8% (active) in assay [14], -69.6% (active) in assay [16] and -63.9% (active) in [15].
Regarding `C#C[C@]1(O)CC[C@H]2[C@@H]3CC=C4c5sc(-c6ccccn6)nc5CC[C@]4(C)[C@H]3CC[C@@]21C`, the growth in assay [1] was 29.3%; in [2] it was 91.8%; in [3] it was 94.2%; in assay [4], 98.6%; in assay [5], 76.8%; in assay [6], 88.9%. In addition, the growth is 88% in assay [7]; 14.4% in assay [8]; 89.8% in assay [9]; 85.3% in assay [10]; 59.8% in [11]; 74.2% in assay [12]. Moreover, the growth in assay [13] is 49.3%; in assay [14], 62%; in assay [16], 92.5%; in assay [15], 85.7%.
On to `CCOc1ccc2nc(NC(=O)Nc3ccccc3C)sc2c1`, for which the growth in [1] was 24.3%; in [2], 74.7%; in [3], 80.2%; in [4] it was 80.2%; in assay [5] it was 82.3%; in [7], 20.7%. The growth was 50.5% in [8]; 22.8% in assay [9]; 47.7% in [10]; 53.8% in assay [11]; -11.1% (active) in assay [17]; 29.2% in [12]. Further, the growth in assay [13] is 27.7%; in [14], 39.8%; in assay [16] it was 81.4%; in [15] it was 40.7%.
Regarding `O=C(Nc1ccc(-c2nc(-c3cccc(O)c3)c(-c3ccnc(Br)c3)[nH]2)cc1)c1ccccc1`, the growth was -15.2% (active) in assay [1]; 24.3% in assay [2]; 57.7% in assay [3]; 35% in assay [4]; -5.97% (active) in [5]; 25.6% in [6]. Further, the growth was 31.6% in [7]; -24.1% (active) in assay [8]; 57.6% in assay [9]; -6.8% (active) in assay [10]; 40.6% in assay [11]; 10.5% in assay [12]. In addition, the growth in assay [13] is 0.42% (active); in [14] it was 18.1%; in assay [16] it was 26.3%; in [15], 12.9%.
As to `C#C[C@]1(O)CC[C@H]2[C@@H]3CC=C4c5sc(-c6cccc(F)c6)nc5CC[C@]4(C)[C@H]3CC[C@@]21C`, the growth in assay [1] is 76.4%; in assay [2] it was 96.8%; in [3] it was 83.2%; in assay [4], 110%; in assay [5], 92.7%; in [6] it was 97.2%. Further, the growth in assay [7] is 102%; in assay [8] it was 68.7%; in [9], 89.1%; in assay [10], 65.4%; in [11] it was 96.3%; in assay [12] it was 89.7%. The growth in assay [13] is 66.7%; in assay [14], 80.6%; in assay [16], 85.2%; in assay [15] it was 75.6%.
On to `Cc1ccc(Nc2ncnc3c2c(C)nn3-c2ccc([N+](=O)[O-])cc2)cc1`, for which the growth was 68.6% in assay [1]; 72.6% in [2]; 101% in assay [3]; 46% in [4]; 71.7% in [5]; 84.1% in [6]. Also, the growth in assay [7] was 46.3%; in [8] it was 68.6%; in [9], 80.4%; in [10], 78.8%; in [11], 92.5%; in assay [12] it was 65.5%. Also, the values for the growth in assay [14], in assay [16] and in assay [15] were 58.9%, 97.4% and 81.2%, respectively.
On to `COc1ccc(NS(=O)(=O)c2ccc(-c3cnc(C4CC4)o3)cc2)cc1Cl`, for which the growth is 23.2% in [1]; 40.4% in assay [2]; 48.8% in assay [3]; 52.5% in assay [4]; 41.4% in assay [6]; 15.5% in assay [7]. For the same compound, the growth in assay [8] was 28.1%; in assay [9] it was 18.6%; in [10] it was 30.3%; in assay [11] it was 57.5%; in [12] it was 22.6%; in assay [13], 17.4%. For the same compound, the growth is 26.7% in assay [14], 53.1% in assay [16] and 22.7% in assay [15].
Turning to `O=C1CC2(CCOCC2)Oc2ncccc21`, the growth in [18] is 5.53% (active); in [2], 90.9%; in [3], 52.6%; in [4], 102%; in assay [5], 120%; in assay [6] it was 8.85% (active). Also, the growth was -54.4% (active) in assay [7]; 95.2% in assay [8]; 104% in assay [9]; 70.6% in [10]; 105% in assay [11]; 81.2% in assay [17]. The growth was -54.6% (active) in assay [12]; 12.7% in assay [13]; 29% in [14]; 25.1% in [16]; 12.1% in assay [15].
For the compound `CCC(=O)Nc1ccc(-c2nc(-c3cccc(O)c3)c(-c3ccnc(Br)c3)[nH]2)cc1`, the growth in assay [1] is 38.2%; in assay [2] it was 51.8%; in [3], 92.9%; in assay [4], 51.1%; in assay [5], 93.9%; in [6] it was 85.4%. Also, the growth in assay [7] was 67.5%; in assay [8], 23%; in [9], 96.5%; in assay [10] it was 26.4%; in assay [11] it was 74.1%; in assay [12], 84.7%. The growth in [13] is 13.3%; in assay [14], 55.9%; in assay [16] it was 95.8%; in [15] it was 58.9%.

The record behind these values is PubChem BioAssay (NCI).
